PTK2B oligo ant – blocks oligomerization of human Pyk2 in cells. Q293 cells, Pyk2 FERM NanoBiT luminescence; hits give low values. AID 1347419. z-score (the deposit names both 25 µM and 10 µM). 0.83% of 99,000 active;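 active = Z-score of -3 or lower, scaled per plate to the spread of control and sample wells; inactive = z-score above -3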;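 also: negative z-score means lost luminescence so less FERM oligomerization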
CYP2C9 inh – blocks human cytochrome P450 2C9 | P11712 | CYP2C9 Supersomes, luciferin-H conversion, luminescence | inhibition, % at 5 µM | 20% of 96,000 active | AID 777;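 active = blocking of liver enzyme CYP2C9 beyond about 50% at 5 µM, limit read from the data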
CYP2C19 act – increases human CYP2C19 enzyme activity. P33261. recombinant CYP2C19, luciferin-H EGE luminescence; hits give high values; 0 = fully inhibited enzyme, 1 = untreated enzyme. activation factor at 5 µM. 96,000 tested, under 10 active;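 active = activation factor of at least 2 at 5 µM in the primary screen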
Target sequence (P33261 whole entry, looked up): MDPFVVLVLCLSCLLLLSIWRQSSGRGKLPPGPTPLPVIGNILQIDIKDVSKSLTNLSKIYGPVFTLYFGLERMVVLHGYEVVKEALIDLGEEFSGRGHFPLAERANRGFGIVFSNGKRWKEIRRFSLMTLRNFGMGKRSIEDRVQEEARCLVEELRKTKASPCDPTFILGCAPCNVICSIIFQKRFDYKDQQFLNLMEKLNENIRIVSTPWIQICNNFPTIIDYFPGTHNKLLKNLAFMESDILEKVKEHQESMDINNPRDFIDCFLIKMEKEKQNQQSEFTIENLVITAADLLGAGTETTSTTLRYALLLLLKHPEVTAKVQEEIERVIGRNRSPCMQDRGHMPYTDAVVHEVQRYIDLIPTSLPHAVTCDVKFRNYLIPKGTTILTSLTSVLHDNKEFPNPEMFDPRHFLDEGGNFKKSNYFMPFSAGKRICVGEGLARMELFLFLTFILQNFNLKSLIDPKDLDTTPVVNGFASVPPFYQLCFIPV
CYP2C19 inhib – inhibitors of human CYP2C19 | 21% of 96,000 active | AID 778 | CYP2C19 Supersomes, luciferin-H EGE luminescence, 30 min | inhibition, % at 5 µM;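 active = CYP2C19 inhibition above a set limit at 5 µM in the primary screen, cut at about 50% in these data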
CYP2C9 act – activators of human CYP2C9. P11712. recombinant CYP2C9, luciferin-H conversion, luminescence; hits give high values; factor 1 = untreated enzyme, 0 = blocked. activation factor at 5 µM. 1.4% of 96,000 active. AID 1024;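 active = activation factor of 2 or more for CYP2C9 at a 5 µM dose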
Hits are given with their value; n = inactive; x = not tested or not shown. Only some compounds are listed: those with a hit (about 28% of all), similar ones and a draw of the others.

SMILES	PTK2B oligo ant	CYP2C9 inh	CYP2C19 act	CYP2C19 inhib	CYP2C9 act
O=C(CCCNC(=O)/C(=C\c1ccc(F)cc1)NC(=O)c1ccccc1)OCc1ccccc1	n	n	n	63	n
COC(=O)N/N=C(\C)c1ccccc1Br	n	n	n	n	n
COCCNC(=O)CSc1nc2ccccc2c(=O)n1CCCC(=O)NCc1ccccc1	n	70	n	n	n
COc1ccccc1NC(=O)COc1ccc(/C=N/n2cnnc2)cc1OC	n	72	n	56	n
COC(=O)c1sc(S(=O)(=O)N2CCN(c3ccccc3)CC2)c(C(=O)OC)c1C	n	78	n	89	n
CN(c1ccc(OCC(=O)N2CCCCC2)cc1)S(=O)(=O)c1cccs1	n	69	n	n	n
CCCCCn1ccc(=O)c2c(C(F)(F)F)nccc21	n	x	x	x	x
CCOc1ccc2nc(SC3CC(=O)N(c4ccc(C)cc4)C3=O)sc2c1 (stereo not drawn)	n	n	n	n	n
CCN(CC)S(=O)(=O)c1cccc(-c2nnc(SCCOc3ccccc3)o2)c1	n	n	n	93.8	n
CCCOc1c(Cl)cc(C(=O)Nc2ccc3c(c2)OCO3)cc1OCC	n	n	n	n	n
CCCc1cc(C(=O)Nc2cc(C)nn2-c2ccccc2)no1	x	n	n	n	n
Cc1ccc(NC(=O)Nc2nc(-c3ccc(C)s3)cs2)cc1	n	n	n	n	n
Cc1noc(/C=C/c2ccco2)c1S(=O)(=O)N1CCC(C(=O)N2c3ccccc3CC2C)CC1 (stereo not drawn)	n	69.9	n	n	n
CC(C)CNC(=S)NNC(=O)c1csc2c1CCC(C)C2 (stereo not drawn)	n	n	n	52	n
Cn1nc(-c2ccc(Cl)cc2)c2cc(C(=O)N3CCCC3)sc21	x	n	n	n	n
COCCN1Cc2cccc(C(=O)Nc3cccc(C)c3C)c2C1=O	n	n	n	n	n
CCN(CC)S(=O)(=O)c1cccc(-c2nnc(SCC(=O)c3cc(C)n(C)c3C)o2)c1	n	n	n	n	n
O=C(CSc1nnc(-c2ccco2)o1)N1c2ccccc2CCc2ccccc21	n	96.9	n	88.7	n
CC1CC(=O)c2cnc(Nc3ccccc3)nc2C1 (stereo not drawn)	n	n	n	n	n
COc1cc2c(O)c3c(c(-c4ccc5c(c4)OCO5)c2cc1OC)C(=O)OC3	n	68	n	n	n
CCOc1ccccc1N1Cc2cc(C)c(C)cc2C1	x	n	n	54.4	n
O=C1C(Cl)=C(N2CCCCC2)C(=O)N1c1ccccc1	n	n	n	n	n
COC(=O)c1cc(NC(=O)CN(c2ccc3c(c2)OCO3)S(C)(=O)=O)ccc1Cl	n	93	n	93	n
COC(=O)c1ccc(COc2ccccc2/C=N/NS(=O)(=O)c2ccccc2)cc1	n	n	n	n	n
C/C(=N\Nc1nc2c(s1)CCCC2)c1ccccc1	n	81.7	n	71.8	n
SMILES	PTK2B oligo ant	CYP2C9 inh	CYP2C19 act	CYP2C19 inhib	CYP2C9 act
Cc1c(C#N)c2ncn(Cc3ccccn3)c(=O)c2n1-c1ccccc1	n	n	n	n	n
CC(=O)Oc1ccccc1C(=O)Oc1ccc(/C=N/n2cnnc2)cc1	n	95	n	n	n
CCCc1cc(C(=O)N2CCN(c3ccccc3C)CC2)cs1	n	65.5	n	69.2	n
Cc1ccccc1C(=O)NC1CCN(C(=O)N(c2ccccc2)c2ccccc2)CC1	n	58.3	n	n	n
Oc1ccccc1-c1nc2cnccn2c1Nc1ccc2c(c1)OCCO2	n	94	n	92	n
CCOC(=O)CSCc1c(C#N)c2ccccc2n1C	n	n	n	100	n
CC(=O)Nc1ccc(OC(F)(F)C(F)F)c(NC(C)=O)c1	n	n	n	n	n
CCOC(=O)c1cnc(SCc2nc(N)nc(Nc3ccc(C)cc3)n2)nc1N	n	53.7	n	53.6	n
CN(C)S(=O)(=O)Oc1ccccc1C(=O)Nc1cccc(C(F)(F)F)c1	n	n	n	86	n
Cc1ccccc1N(Cc1nnc2n1CCCCC2)C(=O)Nc1ccccc1	n	n	n	n	n
COc1ccc(-n2c3nc4ccccc4nc3c3c(=N)oc(C)nc32)cc1	n	x	x	x	x
CCc1cccc(C)c1NC(=O)CSc1nc2ccccc2n1CC(=O)N(C)C	n	n	n	54	n
O=C(c1ccccc1)N(Cc1ccco1)C1CCS(=O)(=O)C1 (stereo not drawn)	n	n	n	n	n
COc1ccc(C=O)cc1COc1c(F)c(F)cc(F)c1F	n	n	n	60	n
CC(=O)c1c(C)nc2ccc(Cl)cn12	n	n	n	n	n
Cc1ccc2c(c1)C(O)(CC(=O)c1ccc3c(c1)OCO3)C(=O)N2 (stereo not drawn)	n	n	n	58	n
Cc1nn(Cc2ccc(C(=O)NC(C)(C)C)o2)c(C)c1Br	n	n	n	50	n
CCCC(=O)N=C1SC2CS(=O)(=O)CC2N1c1ccc(CC)cc1 (stereo not drawn)	n	n	n	n	n
CCc1ccc(C(=O)COc2ccc(NC(C)=O)cc2)cc1	n	77.3	n	87.5	n
CC(C)c1nnc(NC(=O)Cn2nc(-c3ccc4c(c3)OCCO4)ccc2=O)s1	n	n	n	n	n
Cc1nnc(NC(=O)CSc2cn(CCNC(=O)c3ccccc3)c3ccccc23)s1	x	n	n	n	n
OC(COCC1COc2ccccc2O1)CN1CCN(c2ccccn2)CC1 (stereo not drawn)	n	n	n	n	n
CCCn1c(/C=C/c2ccccc2)nc2ccccc21	n	n	n	50.9	n
CCOC(=O)c1ccc(NS(=O)(=O)c2cc(-c3nnnn3CC)ccc2OC)cc1	n	x	x	x	x
CN(C)C(=O)NC(O)C(Cl)Cl (stereo not drawn)	x	n	n	n	n
SMILES	PTK2B oligo ant	CYP2C9 inh	CYP2C19 act	CYP2C19 inhib	CYP2C9 act
COc1ccccc1N(CC(=O)NC1CCCCC1)C(=O)CCC(=O)Nc1ccccn1	n	60.3	n	64.1	n
COc1cccc(OC)c1C(=O)N1CCN(c2c(Cc3ccccc3)c(C)nc3ncnn23)CC1	n	n	n	n	n
Cc1cccc(NC(=S)NNC(=O)c2csc3c2CCC(C)C3)c1 (stereo not drawn)	n	n	n	n	n
COc1cccc(-n2c(COc3ccc(C)cc3)nnc2SCC(N)=O)c1	n	n	n	66.7	n
COc1cc(C2c3c(oc4ccccc4c3=O)C(=O)N2c2ccc(C)cn2)ccc1O (stereo not drawn)	x	68.1	n	n	n
Cc1cc(C)c(C#N)c(SCCS(=O)(=O)c2ccc(C(C)(C)C)cc2)n1	n	89.0	n	69.5	n
CCOc1ccc(S(=O)(=O)Nc2ccc(F)cc2)c(C)c1C	n	100	n	100	n
CC(C(=O)N1CCN(C=O)CC1)N1C(=O)c2ccccc2C1=O (stereo not drawn)	n	n	n	n	n
CC(C)(C)n1ncc2c(=O)n(CC(=O)N3CCN(c4ccccc4)CC3)cnc21	x	n	n	n	n
O=C(Nc1ccncc1)Nc1ccccn1	n	67.7	n	91.2	n
COc1ccc2nc(NC(=O)C3CCCN(S(=O)(=O)c4cccc5nsnc45)C3)sc2c1 (stereo not drawn)	n	85.6	n	78.0	n

Bioassay records (PubChem)
